From PubChem BioAssay (NCATS) come the findings set out here.

A short description of assay [1]: NCATS anti-infectives library activity on HEK293 viability as a counter-qHTS vs the C. elegans viability qHTS (AID 1745854).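 Further: HEK293 cells exposed to compounds for 24 hr before the viability read; on the % scale 0 is the no-effect control and ±100 the full control effect.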 The method in brief:
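Compound titrations (final up to 41.7 uM) were incubated with HEK293 cells for 24 hr at 37C under 5% CO2. Viable cells were quantified with CellTiter-Glo after 10 min at ambient temperature.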
(qHTS replaces the single test concentration by a dilution series.)

In assay [2] the target is Glutathione peroxidase 1 (Homo sapiens) (UniProt P07203). Put plainly: Primary qHTS Assay for Inhibitors of Recombinant Selenoprotein Glutathione Peroxidase 1 (GPX1) (AID 1845191). Further: nearly all actives have a fitted effect of over 65% in size. The method in brief:
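NADPH consumption tracked by fluorescence at 340/450 nm between t=0 and t=15 min, room temperature. Final mix: 10 nM GPX1, 100 nM glutathione reductase, 1 mM GSH, 0.5 mM NADPH, 0.5 mM cumene hydroperoxide, 0.01% BSA; 30 min compound–enzyme preincubation.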

Assay [3] addresses Phospholipid hydroperoxide glutathione peroxidase GPX4 (Homo sapiens) (UniProt P36969). Put plainly: Primary qHTS Assay for Inhibitors of Recombinant Selenoprotein Glutathione Peroxidase 4 (GPX4) (AID 1845192). Further: nearly all actives have a fitted effect of over 65% in size. In a few lines:
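NADPH consumption followed by fluorescence at 340/450 nm, t=0 and after 15 min at room temperature. Reaction started with cumene hydroperoxide (0.5 mM final) after 30 min compound–GPX4 preincubation; final 200 nM GPX4, 100 nM GR, 1 mM GSH, 0.5 mM NADPH.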

Assay [4] is described as follows: Quantitative High-Throughput drug screen in 47 multiple myeloma cell lines against the NCATS MIPE library collection: FR4_PLB cell viability assay (AID 1918924; further: nearly all actives have a fitted effect of over 35% in size; further: potency means the concentration at half of the fitted maximal effect). The method in brief: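 Approved and investigational drugs from MIPE 4.0 were added by pin tool to 500 cells per well. After 48 hours at 37C, ATP-based CellTiter-Glo luminescence indicated remaining viability.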

Assay [5] can be described thus: Quantitative High-Throughput drug screen in 47 multiple myeloma cell lines against the NCATS MIPE library collection: EJM_DSMZ cell viability assay (AID 1918926; further: nearly all actives have a fitted effect of over 30% in size; further: potency means the concentration at half of the fitted maximal effect). The method in brief: (§1)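 Relative luminescence from CellTiter-Glo served as the viability signal, referenced to DMSO-treated (100%) and cell-free medium (0%) controls. Treatment lasted 48 hours at 37C with 500 cells per well.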

Assay [6] in a line: Quantitative High-Throughput drug screen in 47 multiple myeloma cell lines against the NCATS MIPE library collection: AMO1_DSMZ cell viability assay (AID 1918927; further: nearly all actives have a fitted effect of over 30% in size; further: potency means the concentration at half of the fitted maximal effect). In a few lines: as §1
The nature of assay [7]: Quantitative High-Throughput drug screen in 47 multiple myeloma cell lines against the NCATS MIPE library collection: ARP1_JJKsccF8 cell viability assay (AID 1918928; further: nearly all actives have a fitted effect of over 40% in size; further: potency means the concentration at half of the fitted maximal effect). The method in brief: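 500 cells/well; MIPE 4.0 library pinned in; 48 h, 37 °C, 5% CO2; CellTiter-Glo ATP luminescence. Controls: DMSO = 100% viability, medium only = 0%.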
Assay [8] in a line: Quantitative High-Throughput drug screen in 47 multiple myeloma cell lines against the NCATS MIPE library collection: ARD_JJKsccE7 cell viability assay (AID 1918929; further: potency means the concentration at half of the fitted maximal effect;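 on viability: 100% = DMSO-only wells and 0% = media-only wells without cells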). The method in brief:
as §1

The target of assay [9] is Metallo-beta-lactamase type 2 (Klebsiella pneumoniae) (UniProt C7C422). Put plainly: qHTS to identify inhibitors of the New Delhi Metallo-beta-lactamase (NDM): assay validation screen against the NCATS LOPAC Collection (AID 1794843).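 Further: nitrocefin turnover by NDM-1 measured as 485 nm absorbance at plateau; series mostly up to about 38 µM; on the % scale 0 is the no-effect control and ±100 the full control effect.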 The method in brief:
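Enzyme 2 nM final, 50 mM HEPES pH 7.0, 1 uM ZnSO4, 0.01% Tween20; cpds in DMSO, preincub w/ enzyme; + nitrocefin (50 uM stock); A485 at plateau; no-enzyme column as blank.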

Assay [10] has as its system Nanoluciferase (engineered Oplophorus gracilirostris luciferase). As to the kind of experiment: Primary Nanoluciferase (NLuc) qHTS assay for identification of artifact compounds. (AID 1845222).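 Further: series mostly up to about 54 µM; 0% = DMSO and -100% = no enzyme.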 In a few lines:
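Compounds are pinned into diluted (1:55) conditioned medium of NLuc-expressing S16 cells and held 15 min at room temperature protected from light. Nano-Glo substrate follows, and luminescence is read 5 min later.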

Assay [11] can be described thus: Primary redox qHTS assay for identification of artifact compounds. (AID 1845223).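 Further: 0% = DMSO and 100% = reference compound.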 The method in brief: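 Redox-cycling detection via DTT (250 uM final) oxidation coupled to Amplex Red (25 uM)/HRP (250 mU/mL) in HBSS. 15 min preincubation plus 30 min after DTT, room temperature. Ex/Em 525/598 nm; 4-parameter Hill fit against DMSO and 10 uM DA3003.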
For assay [12], the target named is Phenylethanolamine N-methyltransferase (Homo sapiens) (UniProt P11086). Put plainly: Confirmatory Screen for Target Class Profiling of Small Molecule Inhibitors of Methyltransferases (AID 1745852). To be noted: MTase-Glo luminescence, SAH detection, recombinant enzyme, stronger effect = lower value; measured here: PNMT max response unless noted.
Phenylethanolamine N-methyltransferase (Homo sapiens), sequence (P11086 whole entry, looked up): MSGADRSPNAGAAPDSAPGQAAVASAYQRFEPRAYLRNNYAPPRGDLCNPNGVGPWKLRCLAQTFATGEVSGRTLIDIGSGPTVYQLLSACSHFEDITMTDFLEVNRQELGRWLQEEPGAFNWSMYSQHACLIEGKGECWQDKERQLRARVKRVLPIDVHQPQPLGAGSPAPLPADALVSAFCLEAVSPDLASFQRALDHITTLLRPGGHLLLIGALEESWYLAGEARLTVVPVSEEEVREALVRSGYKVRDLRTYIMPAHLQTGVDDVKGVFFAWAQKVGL
A short description of assay [13]: Primary fluorescence-based thiol-reactive (MSTI) qHTS assay for identification of artifact compounds. (AID 1845221). Further: series mostly up to about 54 µM; nearly all actives have a fitted effect of over 65% in size. In a few lines: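 Compounds were incubated 1 h at room temperature in the dark with the MSTI probe (4 uM) in PBS pH 7.4, 2% DMSO. Signals were normalized between Acetyl-MSTI and MSTI.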
Assay [14] in a line: Quantitative High-Throughput drug screen in 47 multiple myeloma cell lines against the NCATS MIPE library collection: Delta47_JCRB cell viability assay (AID 1918925; further: potency means the concentration at half of the fitted maximal effect; nearly all actives have a fitted effect of over 45% in size). The method in brief: as §1
The nature of assay [15]: NCATS anti-infectives library activity on the primary C. elegans qHTS viability assay (AID 1745855; calls by dose curve). In a few lines:
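Titration-based screen in worms: eggs hatched overnight in M9, L1 larvae fed TOP10 capsules in S medium with compound, incubated 21 °C for 7 days; fluorescent objects gated by size and intensity at days 0, 3 and 7.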

Structures are written as SMILES. Records with an inconclusive call do not appear. The source made the active and inactive calls. Unless noted, the call rests on the fitted dose curve; in most records, active means well fitted curve in the direction sought with a large enough effect; inconclusive means small, poorly fitted or top-dose-only effect, or another doubt; inactive means no such curve, though single readings can be large; an effect the other way counts as inactive or inconclusive.

Metallo-beta-lactamase type 2 (Klebsiella pneumoniae), sequence (C7C422 whole entry, looked up): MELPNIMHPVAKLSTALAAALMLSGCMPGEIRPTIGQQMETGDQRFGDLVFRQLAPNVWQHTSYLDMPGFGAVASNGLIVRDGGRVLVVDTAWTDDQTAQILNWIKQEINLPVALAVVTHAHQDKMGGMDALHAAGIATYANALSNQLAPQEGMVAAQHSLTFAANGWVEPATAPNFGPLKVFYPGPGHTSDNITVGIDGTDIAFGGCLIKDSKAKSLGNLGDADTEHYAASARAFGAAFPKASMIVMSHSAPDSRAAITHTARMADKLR
Glutathione peroxidase 1 (Homo sapiens), sequence (P07203 whole entry, looked up): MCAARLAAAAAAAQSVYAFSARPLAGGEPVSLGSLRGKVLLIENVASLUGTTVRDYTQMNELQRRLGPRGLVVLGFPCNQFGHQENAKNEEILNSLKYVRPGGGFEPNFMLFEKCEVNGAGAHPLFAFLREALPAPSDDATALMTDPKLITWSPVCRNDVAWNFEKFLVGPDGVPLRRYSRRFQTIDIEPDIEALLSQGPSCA
Phospholipid hydroperoxide glutathione peroxidase GPX4 (Homo sapiens), sequence (P36969 whole entry, looked up): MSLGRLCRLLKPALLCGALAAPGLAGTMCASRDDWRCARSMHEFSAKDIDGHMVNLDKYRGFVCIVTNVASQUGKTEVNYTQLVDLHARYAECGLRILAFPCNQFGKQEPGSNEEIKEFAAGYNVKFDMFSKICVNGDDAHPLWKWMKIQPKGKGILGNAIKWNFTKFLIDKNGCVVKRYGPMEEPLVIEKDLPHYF

Consider `Oc1ccc(OCc2ccccc2)cc1`, for which the outcome in assay [1] was “inactive”. In addition, the Potency entry in [2], in assay [3], in assay [4], in assay [5], in assay [6] and in assay [8] was “inactive” each time. In addition, in [7], the Potency was 18.7 µM (active).
As for `c1cnc2cc3c(cc2n1)C1CNCC3C1`, the outcome in assay [9], in [10] and in assay [11] was “inactive” each time. In addition, the Potency entry in assay [2], in [3], in [4], in [5], in [6] and in assay [7] was “inactive” each time. In addition, the Potency result in assay [8] was “inactive”.
For `Clc1ccc(C(Cn2ccnc2)OCc2c(Cl)cccc2Cl)c(Cl)c1` (stereo unspecified), in [12], the activity was -12.3%. Further, the Potency entry in [2], in assay [3] and in [13] was “inactive” each time. The outcome in [10] and in [11] was “inactive” throughout. Besides, the figures for the Potency in assay [6], in [7] and in [8] were 20.9 µM (active), 23.5 µM (active) and 16.6 µM (active), respectively.
As for `Cc1ccc(Nc2nccc(N(C)c3ccc4c(C)n(C)nc4c3)n2)cc1S(N)(=O)=O`, the activity in [12] is -2.8%. For the same compound, the Potency result in assay [2], in assay [3] and in [13] was “inactive” in each case. Besides, the outcome in assay [10] and in [11] was “inactive” in each case. Moreover, the Potency is 20.9 µM (active) in assay [4]; 16.6 µM (active) in assay [14]; 14.8 µM (active) in assay [5]; 10.5 µM (active) in [6]; 16.6 µM (active) in [8].
With `COc1ccc2cc([C@H](C)C(=O)O)ccc2c1`, the outcome in assay [1] and in [11] was “inactive” throughout. Further, the Potency result in [15], in [2], in [3], in assay [4], in assay [5] and in [6] was “inactive” throughout. In addition, the Potency entry in [7] and in [8] was “inactive” throughout.
`Oc1ccc2ccccc2c1SSc1c(O)ccc2ccccc12`: the activity in [12] amounted to 2.32%. Also, the outcome in assay [9] was “inactive”. The Potency entry in [2] and in [3] was “inactive” in each case. Further, the Potency in [4] is 20.9 µM (active); in assay [14], 16.6 µM (active); in assay [6], 20.9 µM (active); in assay [7], 23.5 µM (active); in assay [8], 16.6 µM (active).
Turning to `CC(C)c1nc(CN(C)C(=O)N[C@H](C(=O)N[C@@H](Cc2ccccc2)C[C@H](O)[C@H](Cc2ccccc2)NC(=O)OCc2cncs2)C(C)C)cs1`, the outcome in assay [1] and in [10] was “inactive” in each case. The Potency result in [2], in [3], in assay [13] and in assay [5] was “inactive” each time. Moreover, the Potency in assay [4] was 11.8 µM (active).
As to `CC(=O)NC[C@H]1CN(c2ccc(N3CCOCC3)c(F)c2)C(=O)O1`, the outcome in assay [1], in assay [9], in assay [10] and in assay [11] was “inactive” in each case. In addition, the Potency entry in assay [2], in assay [3], in [13], in [4], in assay [5] and in assay [6] was “inactive” in each case. Moreover, the Potency entry in assay [8] was “inactive”. Moreover, the Potency in assay [7] is 18.7 µM (active).
